The source made the active and inactive calls. The calls were made as follows: active = hit-call score of the fitted dose curve at least 0.9, where 1 is the maximum; inactive = score below 0.9.
test: CEETOX_H295R_ESTRADIOL: CeeTox H295R High-throughput Steroidogenesis Assay for Estradiol (AID 2283440); conditions: actives raise or lower the signal;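 also: estradiol secreted into medium quantified by LC-MS/MS after dansyl derivatisation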
Method: CEETOX_H295R is a cell-based, multiplexed-readout assay that uses H295R, a human adrenal gland cell line, with measurements taken at 48 hours after chemical dosing in a 96-well plate.CEETOX_H295R_ESTRADIOL is one of 23 assay component(s) measured or calculated from the CEETOX_H295R assay. It is designed to make measurements of hormone induction, a form of inducible reporter, as detected with absorbance signals by HPLC-MS-MS technology.Data from the assay component CEETOX_H295R_ESTRADIOL was analyzed into 1 assay endpoint. This assay endpoint, CEETOX_H295R_ESTRADIOL, was analyzed with bidirectional fitting relative to DMSO as the negative control and baseline of activity. […] To generalize the intended target to other relatable targets, this assay endpoint is annotated to the steroid hormone intended target family, where the subfamily is estrogens.
Cell culture and media preparation procedures were conducted in accordance with OECD Test No. 456 guidelines, with minor modifications. H295R cells (ATCC CRL-2128) were expanded for 5 passages and frozen in batches in liquid nitrogen. Prior to the steroidogenesis assay, H295R cells were thawed and passed at least 4 times. The maximum passage was 10. Cells were maintained in a 1:1 mixture of DMEM/F12 supplemented with 5ml/L ITS+ Premix (BD Bioscience) and 12.5 ml/L Nu-Serum (BD Bioscience). After seeding cells into 96-well plates at 50-60% confluency, cells were allowed to adhere overnight. Prior to chemical testing, culture medium was replaced with 175 uL medium containing 10 uM forskolin to stimulate steroidogenesis for 48 hours. Following prestimulation, forskolin medium was replaced with medium containing test chemical solubilized in DMSO (ensuring a final concentration of 0.1% DMSO). Test chemicals were incubated for 48 hours, then the medium was removed and split into 2 vials containing approximately 75uL each, and stored at -80 C prior to hormone analysis. For steroid quantification, media samples were shipped to OpAns, LLC (Durham, NC) on dry ice, and samples were thawed to room temperature prior to liquid-liquid extraction. Steroid hormones were extracted from media samples using methyl tertbutyl ether (MTBE). An extra derivatization with dansyl chloride was included for estrogen (estrone and estradiol) detection only. Steroid hormones were separated by HPLC, eluted using a reverse phase C18 gradient with electrospray positive ionization, followed by quantification by tandem mass spectrometry (MS/MS). Data were acquired on a MassHunter Workstation Acquisition version B03.01 (Agilent Technologies, Inc.) and processed using MassHunter Quantitative Analysis for QQQ. Accuracy was determined for each hormone analyte from 3 standards to determine upper and lower limits of quantification (ULOQ and LLOQ, respectively) using a 7-point standard curve. Precision and accuracy of the extraction and quantification methods were calculated as the percent relative standard deviation (%RSD) of the spiked standards and percent spiked standard recovered, respectively. […] Test medium was removed following chemical exposure, and cell viability was evaluated in the same wells by MTT. MTT procedures were as follows: after removal of test medium, 500 uL of 0.5 mg/ml of 3-[4,5-dimethylthiazol-2-y]2,5-diphenyltetrazoliumbromide solution was added to the cells. Following a 4-hour incubation at 37 C and 5% CO2 to allow formazan-crystal formation, the MTT solution was removed and blue formazan salt crystals were solubilized using 500uL anhydrous isopropanol with shaking for 20 minutes. Absorbance was read at 570 and 650nm using a Packard Fusion microplate reader. Background correction of absorbance units was used to determine percent change relative to controls. […] When a test chemical reduced cell viability to 20% - 70%, the test chemical was diluted 10-fold and re-evaluated, but if cell viability was <20%, then the test chemical was diluted 100-fold and re-evaluated. […]

Compound	outcome	AC50
CCCOc1ccc(S(=O)(=O)N2CCN(CC)CC2)cc1-c1nc2c(CC)n(Cc3ccccn3)nc2c(=O)[nH]1	inactive	–
c1ccc2c(c1)-c1cccc3c1c-2cc1ccccc13	inactive	–
CCCCCCCC1CCC(=O)O1 (centres undefined)	inactive	–
CCCCCCCCCCCCCCO	inactive	–
CCN(CC)C(=S)SSC(=S)N(CC)CC	inactive	–
CCCCC(CC)C(=O)OCCOCCOCCOC(=O)C(CC)CCCC (centres undefined)	inactive	–
CC[C@H](C)C(=O)O[C@H]1C[C@H](O)C=C2C=C[C@H](C)[C@H](CC[C@@H](O)C[C@@H](O)CC(=O)O)[C@H]21	inactive	–
CC(C)c1nnc2ccc(-c3ocnc3-c3cc(F)ccc3F)cn12	inactive	–
C[C@@H](Oc1ccc(CNC(=O)c2cccnc2Oc2ccc3c(c2)OCO3)c(F)c1)C(=O)O	inactive	–
OCc1c[nH]c2ccccc12	inactive	–
CCn1nc(C)c2c1C(=O)NCC(c1ccc(O)cc1)=N2	–	180 nM (active)
CCOc1ccc2[nH]cc(C(=O)NCc3ccccc3)c(=O)c2n1	inactive	–
C=CCc1cc(S(=O)(=O)c2ccc(O)c(CC=C)c2)ccc1O	inactive	–
COc1cc2c(c(OC)c1OC)-c1ccc(OC)c(=O)cc1[C@@H](NC(C)=O)CC2	inactive	–

— PubChem BioAssay (EPA / NIEHS)
